LDHA block – inhibitors of human lactate dehydrogenase A; P00338; purified LDHA, NADH/diaphorase-resazurin fluorescence; hits give low values; activity change, % (values are at about 110 or 230 µM); actives 0.15% (n = 480,000); AID 1347041; in the data active = activity change below about -30%; inconclusive = mostly about -25% to -30%;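 also: plate controls were DMSO wells for no effect and wells without enzyme for full effect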
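LDH5 2 nM; NADH 0.06 mM, pyruvate 0.2 mM; 200 mM Tris pH 7.4, EDTA, Tween-20; 5 min RT. Detection: diaphorase 0.133 mg/mL + resazurin 37 µM, fluorescence ex540/em590 at 0 and 20 min; normalized to enzyme-free and DMSO wells.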
VP16 counter – counter-screen for ROR gamma inhibitors: Gal4-VP16 reporter; AID 2546; Drosophila S2 Gal4-VP16 UAS-luciferase, luminescence, 20 h; Potency, µM (top dose mostly 53.6 µM), inactives show at the top dose activity, negative = inhibition, hits mostly inhibitors; actives 3.5% (n = 310,000);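 also: Gal4-VP16 expression switched on by copper sulfate through the metallothionein promoter; potency is read from the fitted curve at half-maximal effect; nearly all actives have a fitted effect of over 50% in size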
DT40 TDP1 CPT – DT40-hTDP1 cell growth loss with CPT; chicken DT40 Tdp1-/-;hTDP1 cells + 20 nM CPT, ATP luminescence, 48 h; Potency, µM (titrated, usually from 46.2 µM), without a hit: top-dose activity change, negative = growth inhibition, actives largely listed as inhibitors; actives 12% (n = 420,000); also: potency is read from the fitted curve at half-maximal effect; nearly all actives have a fitted effect of over 55% in size
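Cell growth measured by CellTiter-Glo luminescence after a minimum 48 h, 37 C compound exposure with 20 nM CPT in Tdp1-knockout DT40 cells stably expressing hTDP1, seeded 400/well; qHTS titration format.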
IL1B secr inh – blocks inflammasome-driven IL-1 beta release; THP-1 LPS/ATP IL-1B secretion, AlphaLISA, 16 h; hits give low values; activity change, % at 57.5 µM; actives 4.7% (n = 360,000); in the data active = activity change below about -50%; inconclusive = mostly about -30% to -49%
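Secreted IL-1B measured by AlphaLISA bead assay after 16 h compound exposure of THP-1 cells; compounds (final up to 57.5 uM) added 1 h before LPS (250 ng/mL) and ATP (1.25 mM) stimulation; lower signal means less secretion.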
RORg inh – blocks mouse ROR gamma transcriptional activity | Drosophila S2 Gal4-RORgamma UAS-luciferase reporter, 20 h | Potency, µM (titrated, usually from 53.6 µM), for inactives: at the highest dose activity change, negative = inhibition, hits mostly inhibitors | AID 2551 | actives 5.4% (n = 310,000); also: potency is read from the fitted curve at half-maximal effect; nearly all actives have a fitted effect of over 60% in size
Target sequence (P51450 whole entry, looked up, the tested form may be a part): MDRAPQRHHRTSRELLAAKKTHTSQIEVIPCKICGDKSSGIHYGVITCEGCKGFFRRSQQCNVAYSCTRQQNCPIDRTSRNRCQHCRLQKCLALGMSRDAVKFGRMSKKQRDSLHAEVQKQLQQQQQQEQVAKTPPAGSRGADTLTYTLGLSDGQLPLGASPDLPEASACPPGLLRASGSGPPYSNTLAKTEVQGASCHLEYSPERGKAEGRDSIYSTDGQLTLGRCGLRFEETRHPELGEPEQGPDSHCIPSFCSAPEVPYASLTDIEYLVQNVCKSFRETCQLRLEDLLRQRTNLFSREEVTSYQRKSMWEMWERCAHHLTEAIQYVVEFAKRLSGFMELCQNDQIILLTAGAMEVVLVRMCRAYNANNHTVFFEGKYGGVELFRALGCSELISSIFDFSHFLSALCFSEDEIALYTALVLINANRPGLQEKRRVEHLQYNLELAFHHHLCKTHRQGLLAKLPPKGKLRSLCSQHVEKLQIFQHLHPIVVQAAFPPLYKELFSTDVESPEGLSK
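Read-out: Photinus luciferase luminescence; inhibitors lower reporter signal. Insect Schneider cells with Gal4-ROR gamma fusion under metallothionein promoter, UAS reporter; 700 uM final copper sulfate induction, 20 hr, ambient temperature.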
TDP1 cell noCPT – qHTS for Inhibitors of human tyrosyl-DNA phosphodiesterase 1 (TDP1): qHTS in cells in absence of CPT. DT40 Tdp1-/- hTDP1 cells, no CPT, ATP luminescence, 48 h. Potency, µM (highest dose often 46.2 µM), for the others: at the top dose activity change, negative = growth inhibition, usual class: inhibitors. actives 15% (n = 420,000); also: potency is read from the fitted curve at half-maximal effect; nearly all actives have a fitted effect of over 55% in size
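Luminescent ATP content (CellTiter-Glo) served as the growth readout. Knockout chicken DT40 cells expressing human TDP1 were exposed to compounds without camptothecin for a minimum 48 hr at 37 °C.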
The depositor's hits bear a star; ? = inconclusive; / = no result shown. A selection: hits, their analogues and other compounds. The true share with any hit is near 18%. Unless noted, calls follow the shape of the dose curve; as a rule, active = well fitted curve in the direction sought with a large enough effect; inconclusive = small, poorly fitted or top-dose-only effect, or another doubt; inactive = no such curve, though single readings can be large; an effect the other way counts as inactive or inconclusive. Unless noted, % is scaled to controls: 0 for no effect and ±100 for the full control effect.

SMILES	LDHA block	VP16 counter	DT40 TDP1 CPT	IL1B secr inh	RORg inh	TDP1 cell noCPT
Cc1ccccc1CSc1nc2ccccc2c(=O)n1C	-3	/	?	2	/	26µM*
COc1ccc(N2CCN(Cc3nc4scc(-c5ccccc5)c4c(=O)[nH]3)CC2)cc1	8	-9%	?	18	23%	8%
CC(C)C[C@H]1CN=C(N(C)C)N1CC1CCCCCC1	-5	/	13µM*	-14	/	21µM*
Nc1nc(CN2CCC(Cc3ccccc3)CC2)nc(Nc2ccccc2)n1	-1	-26%	18µM*	?	10µM*	23µM*
COC(=O)N1CCC2(CC1)CCN(c1ccncc1)CC2	/	-3%	7.3µM*	/	-30%	16µM*
Cc1nc(=S)c2c([nH]1)-c1ccccc1CC21CCCCC1	-2	1µM*	21µM*	1	0.2µM*	18µM*
Cc1ccc(NCc2n[nH]c(=S)n2Cc2ccccc2)cc1Cl	-4	?	?	-10	4µM*	?
Cc1cccc(NC(=O)CSc2nc3ccccc3c(=O)n2C)c1	-3	?	?	-71*	?	?
O=C(CCCn1c(=O)[nH]c2ccccc2c1=O)N1CCN(c2ccccn2)CC1	1	-10%	-13%	-6	-23%	-16%
O=C(Nc1ccc(Cl)c(-c2nc3cc(Cl)ccc3o2)c1)c1ccc([N+](=O)[O-])o1	-13	/	/	/	/	/
Cc1nnc(C)n1/N=C/c1ccccn1	-2	2%	-1%	-8	-20%	1%
CC1(C(=O)CSc2n[nH]c(-c3ccccc3Cl)n2)CCC(=O)O1 (stereo unspecified)	/	2%	/	/	-14%	/
CCn1c(-c2csc(C(C)C)c2)n[nH]c1=S	-10	13µM*	-14%	21	2.5µM*	?
CCOC(=O)c1oc2ccc(S(=O)(=O)n3nc(-c4ccc(OC)cc4)cc3N)cc2c1C	-2	-16%	2.9µM*	18	29%	2.9µM*
Oc1c(C(c2ccccc2)N2CCCCC2)sc2nc(-c3ccco3)nn12 (stereo unspecified)	10	/	/	/	/	/
CCC1CCCCN1C(=O)c1sc2nc(C)nc(N(CC)CC)c2c1C (stereo unspecified)	0	3%	?	18	2%	16µM*
CCC1=NN(C(=O)Cc2ccc([N+](=O)[O-])cc2)C(O)(C(F)(F)F)C1 (stereo unspecified)	1	10%	-6%	0	?	?
CC(=O)NC(Cc1ccccc1)C(=O)OCC(=O)c1ccc(Cl)cc1 (stereo unspecified)	-10	-9%	3%	15	13%	-26%
CC(C)C(=O)Nc1ccc2c(C(C(=O)O)N3CCN(C)CC3)c[nH]c2c1 (stereo unspecified)	-4	/	/	/	/	/
COc1ccccc1OCC(=O)c1[nH]c(C)c(C(C)=O)c1C	-4	?	15µM*	-10	?	12µM*
Cc1c(C(=O)O)nnn1-c1cccc(Br)c1	4	/	/	/	/	/
Cc1cc(C)cc(NC(=O)CSc2ncnc3ccccc23)c1	2	/	/	/	/	/
COc1ccc(Nc2cc(C(=O)NCCCN(C)C3CCCCC3)c3ccccc3n2)c(OC)c1	-3	/	?	/	/	?
O=C(COc1ccc(Cl)cc1)Nc1nnc(-c2ccco2)o1	-3	?	10%	22	11µM*	10%
COC(=O)c1ccc(Oc2coc3cc(OCc4ccccc4)ccc3c2=O)cc1	-3	/	/	/	/	/
SMILES	LDHA block	VP16 counter	DT40 TDP1 CPT	IL1B secr inh	RORg inh	TDP1 cell noCPT
NNC(=O)c1ccc(N2CCc3ccccc32)c([N+](=O)[O-])c1	-10	-1%	-21%	-12	?	?
Cc1cccc(N/C=C/C(=O)C(F)(F)F)c1	12	/	/	/	/	/
COc1ccc(-c2cc3nc(-c4ccccc4)cc(N4CCN(C(C)=O)CC4)n3n2)cc1	1	/	1%	-5	/	2.6µM*
CCCCn1c(=O)[nH]c(=O)c2c1nc(CN1CCN(S(=O)(=O)c3ccc(C)cc3)CC1)n2C	-9	/	/	/	/	/
Cc1cc(=O)c2ccccc2n1CC(=O)O	0	/	/	/	/	/
Cc1[nH]n(C(C)(C)C)c(=O)c1Sc1ccc(Cl)cc1	2	-1%	-28%	0	?	?
Cc1ccccc1N=Nc1ccc(O)c2ncccc12	-1	0.89µM*	2.6µM*	2	0.63µM*	1.6µM*
CCCCCCCC(=O)NC(Nc1ccc(S(N)(=O)=O)cc1)C(Cl)(Cl)Cl (stereo unspecified)	3	-8%	?	-21	34%	21µM*
C=C(C)C1Cc2c(C)nn(-c3ccccn3)c2C1 (stereo unspecified)	-5	?	?	6	13µM*	?
COc1ccc(Nc2cc(C)nc3c(C)ccc([N+](=O)[O-])c23)cc1	-5	/	/	/	/	/
COc1ccc(Cc2nnc(SCC(=O)Nc3ccccc3Cl)n2C)cc1	3	/	/	/	/	/
CCN(CC)CCN(C(=O)c1ccc(S(=O)(=O)N(C)C2CCCCC2)cc1)c1nc2ccc(OC)cc2s1	1	-7%	?	-77*	-16%	-5%
CC(C)(C(=O)N1CCC1(C)C(=O)NC1Cc2ccccc2C1)c1ccccc1 (stereo unspecified)	0	/	16µM*	37	/	21µM*
Cc1nc(SC(C)c2ccc(Cl)cc2)sc1CC(N)=O (stereo unspecified)	0	/	/	/	/	/
c1ccc(OCc2nc3ccccc3[nH]2)cc1	-5	-18%	?	10	69%	-23%
O=C(NCC1CCCN(C(=O)c2cccnc2)C1)c1ccc(-c2ccccc2)cc1 (stereo unspecified)	-1	4%	?	6	7%	23µM*
CC(=O)N1c2ccc(S(=O)(=O)N3CCC(C(=O)N4CC(C)CC(C)C4)CC3)cc2CC1C (stereo unspecified)	-5	4%	21µM*	-14	12%	?
Cc1ccc(OCC(=O)Nc2ccc(N3CCN(S(C)(=O)=O)CC3)cc2)cc1Cl	-6	/	/	/	/	/
Cc1ccc(-n2c(-c3ccc(Cl)cc3)n[nH]c2=S)c(C)c1	-1	1.1µM*	-7%	27	1.4µM*	-5%

Source: PubChem BioAssay (National Center for Advancing Translational Sciences (NCATS))
